Source: PubChem BioAssay (Tox21)
Several values for one entry are separate records, joined by “and”; a condition that tells them apart may be missing. Equal values may be shown once. Records with an inconclusive call do not appear. Where a call stands in place of a potency, no number is given. More than one record can exist for a structure, and the calls need not agree. Activity calls are given as the source filed them. The call rests on the fitted dose curve; in most records, active means well fitted inhibition curve with a large enough effect in the repeat runs; inconclusive means weak or mixed curves; inactive means flat fitted curve, though single readings scatter.

These compounds were tested against Luciferin 4-monooxygenase (Photinus pyralis) (UniProt P08659) (assay: qHTS assay to identify small molecule inhibitors of firefly luciferase (AID 1224835; further: nearly all actives have a fitted effect of over 25% in size)). Conditions: purified P. pyralis luciferase, luminescence inhibition; series mostly up to 115 µM.
Luciferin 4-monooxygenase (Photinus pyralis), sequence (P08659 whole entry, looked up): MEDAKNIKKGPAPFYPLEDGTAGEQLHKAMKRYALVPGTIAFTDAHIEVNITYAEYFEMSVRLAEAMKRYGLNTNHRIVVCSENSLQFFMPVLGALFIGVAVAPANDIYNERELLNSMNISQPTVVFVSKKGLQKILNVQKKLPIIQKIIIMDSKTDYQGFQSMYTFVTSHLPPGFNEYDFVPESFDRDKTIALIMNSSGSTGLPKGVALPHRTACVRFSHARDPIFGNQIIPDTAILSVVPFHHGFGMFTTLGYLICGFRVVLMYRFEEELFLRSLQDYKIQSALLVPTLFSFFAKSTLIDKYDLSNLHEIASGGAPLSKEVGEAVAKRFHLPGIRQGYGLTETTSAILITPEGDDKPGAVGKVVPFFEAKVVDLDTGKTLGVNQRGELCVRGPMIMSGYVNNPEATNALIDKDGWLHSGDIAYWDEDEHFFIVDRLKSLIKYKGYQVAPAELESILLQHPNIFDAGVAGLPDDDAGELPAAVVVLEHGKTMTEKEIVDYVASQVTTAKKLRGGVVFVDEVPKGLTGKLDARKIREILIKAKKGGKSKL
From the text: U.S. Tox21 Program National Center for Advancing Translational Sciences [NCATS] NIH Chemical Genomics Center [NCGC] U.S. Environmental Protection Agency [EPA] National Institutes of Environmental Health Sciences [NIEHS] National Toxicology Program [NTP] U.S. Food and Drug Administration [FDA] Tox21 Assay Overview: Firefly (Photinus pyralis) luciferase is one of the most commonly used transcriptional reporters. Firefly luciferase reporter-gene assays are generally considered one of the most sensitive assay types (Wood, 1995; Wood, 1998). However, it was initially observed, in 1991, by Thompson et al., that compounds that resemble the substrates of firefly luciferase (FLuc) can act as competitive inhibitors of the enzyme, and that these compounds, upon interaction with luciferase in the cell, can actually stabilize the protein and increase its half-life. Previous profiling work by other groups to determine the prevalence of compounds that affect FLuc enzymatic activity (PubChem AID 411) identified that ~3% of the MLSMR library (then at ~72K) inhibited FLuc. […] Thus the Tox21 10K library is profiled for activity against FLuc using a biochemical assay of purified FLuc and KM concentrations of FLuc substrates (D-luciferin and ATP).
These assay plates were then treated with 23nL of compound or DMSO using a Kalypsys pin tool, which allows for delivery of a 6-point interplate titration of each compound to the assay plate (quantitative HTS.) 1 uL of firefly luciferase mix (containing 50 mM Tris acetate, pH 7.6, 0.04 uM P. pyralis luciferase, 0.01% Tween, 0.05% BSA and dH2O) was then delivered by FRD to each well. Luciferase activity was then measured using a ViewLux CCD imager.

| SMILES | Potency |
| --- | --- |
| C=C(C)C(=O)OCC(CC)(COC(=O)C(=C)C)COC(=O)C(=C)C | inactive |
| Nc1cc(-c2ccncc2)c[nH]c1=O | inactive |
| Cc1cc(O)c2c(c1)C(=O)c1cc(O)cc(O)c1C2=O | 34.8 µM (active) and 31.7 µM (active) |
| Oc1ccc(OCc2ccccc2)cc1 | 31.1 µM (active) and 17.4 µM (active) |
| O=[N+]([O-])C(CO)(CO)CO | inactive |
| CCCCC(CC)COC(=O)CCCCCCCC(=O)OCC(CC)CCCC (stereo not given) | inactive |
| CCOC(=O)[C@H](CCc1ccccc1)N[C@@H](C)C(=O)N1Cc2ccccc2C[C@H]1C(=O)O | inactive |
| CC(=O)CCc1ccccc1 | inactive |
| O=Nc1ccc(O)cc1 | inactive |
| CCCCC(CC)COC(C)=O (stereo not given) | inactive |
| C=CC(=O)OCCCCCCCC(C)C | inactive |
| Cc1cc(O)cc(C)c1Cl | inactive |
| CCC(=O)O | inactive |
| NCCc1ccc(O)c(O)c1 | inactive |
| CC1(C)CC(N=C=O)CC(C)(CN=C=O)C1 (stereo not given) | inactive |
| C/C=C(C)/C=C/C=C(C)C | inactive |
| CC1(C)O[C@@H]2C[C@H]3[C@@H]4C[C@H](F)C5=CC(=O)CC[C@]5(C)[C@H]4[C@@H](O)C[C@]3(C)[C@]2(C(=O)CO)O1 | inactive |
| O=C(c1ccc(O)cc1)c1ccc(O)cc1O | 71.8 µM (active) and 39.9 µM (active) |
| S=c1nc[nH]c2nc[nH]c12 | inactive |
| Clc1cc(Cl)c(Cl)cc1Cl | inactive |

| SMILES | Potency |
| --- | --- |
| Cc1cc(Cc2ccc(N)c(C)c2)ccc1N | inactive |
| Nc1c(S(=O)(=O)O)cc(Br)c2c1C(=O)c1ccccc1C2=O | 35.6 µM (active) |
| CC1Cc2ccccc2N1NC(=O)c1ccc(Cl)c(S(N)(=O)=O)c1 (stereo not given) | inactive |
| Oc1c(Cl)cc(Cl)c(Cl)c1Cl | inactive |
| CCOC(=O)/C=C\C(=O)OCC | inactive |
| CCCCCCCCCCCCN | inactive |
| COC(=O)c1ccc(C(=O)OC)cc1 | 32.1 µM (active) and inactive |
| CC(C)(N=C=O)c1cccc(C(C)(C)N=C=O)c1 | inactive |
| CCCCC/C=C\C/C=C\CCCCCCCC(=O)OC | inactive |
| C=C1C2CCC(C2)C1(C)C (stereo not given) | inactive |
| OC1CCCC1 | inactive |
| CC1CC(OC(=O)c2ccccc2O)CC(C)(C)C1 (stereo not given) | inactive |
| O=c1c(-c2ccc(O)cc2)coc2cc(O)ccc12 | 24.9 µM (active) and 12.6 µM (active) |
| COC(=O)c1ccccc1O | 63.5 µM (active) and inactive |
| CC1=C(CC(=O)O)c2cc(F)ccc2/C1=C\c1ccc(S(C)=O)cc1 (stereo not given) | inactive |
| O=S(=O)(O)CCS | inactive |
| CNC[C@H](O)[C@@H](O)[C@H](O)[C@H](O)CO | inactive |
| CC[Si](OC(C)=O)(OC(C)=O)OC(C)=O | inactive |
| CN(C)c1ccc(C(=N)c2ccc(N(C)C)cc2)cc1 | 55.7 µM (active) and inactive |
| CCCCCCCCCCC=CC1CC(=O)OC1=O (stereo not given) | 63.6 µM (active) and 71 µM (active) |
